The record followed here is PMC4336329 (PLoS ONE, 2015).

About 14,000 (4.5%) of roughly 310,000 compounds showed an effect of 50% or more. The effect is printed as a negative number. The sample as a whole holds a higher share of strong results than the screen did.
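Note: peak tail current of the secondary pulse compared with the same well before compound.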

Sequence of human ether-à-go-go-related gene (hERG) potassium channel (Q12809 whole entry, looked up): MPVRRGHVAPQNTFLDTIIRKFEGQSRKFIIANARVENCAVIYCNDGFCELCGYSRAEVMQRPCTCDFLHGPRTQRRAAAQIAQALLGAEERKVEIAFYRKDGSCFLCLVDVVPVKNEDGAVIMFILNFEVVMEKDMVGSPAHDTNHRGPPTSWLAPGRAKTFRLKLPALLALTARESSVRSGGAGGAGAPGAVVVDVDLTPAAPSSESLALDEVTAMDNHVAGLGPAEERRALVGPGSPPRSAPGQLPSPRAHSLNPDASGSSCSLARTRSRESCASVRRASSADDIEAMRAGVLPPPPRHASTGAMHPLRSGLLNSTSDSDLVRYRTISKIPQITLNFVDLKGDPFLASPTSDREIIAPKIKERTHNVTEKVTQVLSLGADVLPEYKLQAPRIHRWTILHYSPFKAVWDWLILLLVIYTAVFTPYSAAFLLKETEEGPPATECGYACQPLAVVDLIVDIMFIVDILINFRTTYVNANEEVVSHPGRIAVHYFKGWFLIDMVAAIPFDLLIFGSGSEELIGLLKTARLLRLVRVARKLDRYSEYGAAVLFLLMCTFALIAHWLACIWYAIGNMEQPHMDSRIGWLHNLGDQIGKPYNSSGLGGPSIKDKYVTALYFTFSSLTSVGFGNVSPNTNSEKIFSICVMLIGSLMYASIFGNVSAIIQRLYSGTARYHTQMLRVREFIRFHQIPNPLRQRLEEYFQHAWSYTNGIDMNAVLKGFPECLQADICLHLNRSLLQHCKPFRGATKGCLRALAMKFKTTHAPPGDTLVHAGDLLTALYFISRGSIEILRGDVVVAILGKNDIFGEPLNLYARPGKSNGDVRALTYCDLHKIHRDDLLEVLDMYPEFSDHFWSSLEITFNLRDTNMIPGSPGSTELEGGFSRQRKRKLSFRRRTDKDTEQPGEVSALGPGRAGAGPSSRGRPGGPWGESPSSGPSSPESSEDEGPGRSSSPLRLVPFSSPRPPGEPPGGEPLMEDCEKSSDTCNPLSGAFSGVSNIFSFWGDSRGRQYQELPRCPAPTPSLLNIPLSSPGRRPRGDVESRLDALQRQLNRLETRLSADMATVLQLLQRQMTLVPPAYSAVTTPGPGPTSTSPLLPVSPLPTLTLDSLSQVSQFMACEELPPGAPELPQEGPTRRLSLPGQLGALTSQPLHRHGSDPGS

The assay concerns the target human ether-à-go-go-related gene (hERG) potassium channel (human, UniProt Q12809). Description: primary screen, population patch clamp on CHO cells stably expressing hERG; higher = less effect of the substance.
Turning to `CC(C)C(=O)Nc1nnc(Cc2c[nH]c3ccccc23)s1`, the “hERG current change (%, negative = inhibition) at 10uM” value is given as 28%. Consider `Cn1cc(C(=O)c2ccccc2)cc1-c1nc2ccccc2n1C`, for which the “hERG current change (%, negative = inhibition) at 10uM” value is recorded as -41.9%.

Regarding `Cn1nc(C(=O)N2CCOCC2)c([N+](=O)[O-])c1C(=O)N1CCOCC1`, the “hERG current change (%, negative = inhibition) at 10uM” value is -54.4%. In the case of `CCOC(=O)C1(CCc2ccccc2)CCN(Cc2cnc(N(C)C)s2)CC1` it was -83%. As to `CCOc1cc(CNCCSc2nnnn2C)cc(Br)c1OCc1ccccc1.Cl`, the “hERG current change (%, negative = inhibition) at 10uM” value was found to be -23.1%.

For the compound `CC(=O)N1c2ccc(S(=O)(=O)N3CCCC(C(=O)NCc4ccc(Cl)cc4)C3)cc2CC1C` (stereo not drawn), the “hERG current change (%, negative = inhibition) at 10uM” value came out at -2.85%. As to `C=CCn1c(C)cc(-c2csc(NC(=O)CCc3nc4ccccc4c(=O)[nH]3)n2)c1C`, the “hERG current change (%, negative = inhibition) at 10uM” value came out at -23.8%. As for `Cc1oc2c(Cl)c(Cl)c(O)c(CN(C)C)c2c1C(=O)c1ccc(Cl)cc1`, the “hERG current change (%, negative = inhibition) at 10uM” value is reported as -1.39%. For `NNC(=S)NC1CCS(=O)(=O)C1` (stereo not drawn), the “hERG current change (%, negative = inhibition) at 10uM” value is recorded as 22.1%. On to `Cc1ccc(NC(=O)CN(C)C(=O)c2ccc(-n3cncn3)c([N+](=O)[O-])c2)cc1`, for which the “hERG current change (%, negative = inhibition) at 10uM” value was found to be -49.2%. For `Cc1ccc(C2CC(=O)Nc3c2ccc2ccccc32)cc1[N+](=O)[O-]` (stereo not drawn), the “hERG current change (%, negative = inhibition) at 10uM” value is given as 6.65%. In the case of `COC(=O)c1noc(-c2ccc(C)cc2)n1`, the “hERG current change (%, negative = inhibition) at 10uM” value is -3.95%. In the case of `COc1ccc(C(=O)c2ccccc2Cl)cc1` it was -34.5%; in that of `CCN(CC)CCn1c2c(c(SCC(=O)Nc3cc(OC)cc(OC)c3)nc1=O)CCC2`, -70.1%. On to `O=C(c1ccco1)N1N=C(c2cccs2)CC1c1ccc(F)cc1` (stereo not drawn), for which the “hERG current change (%, negative = inhibition) at 10uM” value was -29%. Consider `Cn1c(=O)c2c(nc(CN3CCN(C(=O)c4ccco4)CC3)n2Cc2ccccc2)n(C)c1=O`, for which the “hERG current change (%, negative = inhibition) at 10uM” value was -40.7%. `COC(=O)c1ccc(CSc2nnc(NC(=O)C3CCCO3)s2)cc1` (stereo not drawn): the “hERG current change (%, negative = inhibition) at 10uM” value is -23.5%. `COc1ccc2cc(CCNC(=O)c3ccc(Br)o3)c(=O)[nH]c2c1`: the “hERG current change (%, negative = inhibition) at 10uM” value is -9.51%. Regarding `Cc1ccc(S(=O)(=O)Nc2ccccc2C(=O)N2CCN(C)CC2)cc1`, the “hERG current change (%, negative = inhibition) at 10uM” value is -3.2%. Regarding `Nn1c(SCC(=O)Nc2ccc3c(c2)OCO3)nnc1C1CC1`, the “hERG current change (%, negative = inhibition) at 10uM” value is recorded as 7.91%. As for `COc1ccc(C(=O)COC(=O)/C=C/c2ccccc2)cc1`, the “hERG current change (%, negative = inhibition) at 10uM” value is reported as 6.99%. Turning to `Cc1ccc2[nH]c(=O)c(CN(CC3CCCO3)C(=S)Nc3ccccc3)cc2c1` (stereo not drawn), the “hERG current change (%, negative = inhibition) at 10uM” value turned out to be -8.2%. `Cc1ccccc1CCN1CCCC(CN(C)C(=O)C(=O)c2ccco2)C1` (stereo not drawn): the “hERG current change (%, negative = inhibition) at 10uM” value is reported as -70.1%. For `O=C(COc1ccc2ccccc2c1)N1CCN(C(=O)c2ccco2)CC1`, the “hERG current change (%, negative = inhibition) at 10uM” value is reported as -61.7%. `CCOC(=O)Nc1ccc2c(c1)N(C(=O)CCN(CC)CC)c1ccccc1CC2`: the “hERG current change (%, negative = inhibition) at 10uM” value is given as -50.3%. Next, `O=C(NCC(=O)N1CCN(C(=O)c2ccco2)CC1)c1ccc(Cl)cc1`: -34.1%; `CC1(C)NC(=O)N(CC(=O)N2CCCC(C(F)(F)F)C2)C1=O` (stereo not drawn): 10.4%; `O=C(O)/C=C\C(=O)O.c1ccc2c(c1)CC1CNCc3cccc(c31)S2` (stereo not drawn): -49.5%. As to `O=C1NC(=O)N(CCc2ccc(F)cc2)C(=O)/C1=C/c1cccs1`, the “hERG current change (%, negative = inhibition) at 10uM” value was 16.1%. In the case of `COc1ccc(CNC(=O)CCc2c(C)nc3cc(-c4ccccc4OC)nn3c2C)cc1`, the “hERG current change (%, negative = inhibition) at 10uM” value is -37.7%.

Take `CCCCCCCC(=O)Nc1cc(C(=O)NCc2ccc(C)cc2)ccc1N1CCC2(CC1)CC(c1cccc(Br)c1)=NO2`: the “hERG current change (%, negative = inhibition) at 10uM” value worked out at 2.8%.

With `Cc1cc(N2CCN(C)CC2)nc2ccc(NC(=S)NCCN3CCc4ccccc4C3)cc12`, the “hERG current change (%, negative = inhibition) at 10uM” value is listed as -23.7%. On to `CC(C)(Oc1ccc(CCNC(=O)c2ccc(-c3ccccc3)o2)cc1)C(=O)O`, for which the “hERG current change (%, negative = inhibition) at 10uM” value was found to be 14%. Next, `COCCCn1c(SCC(=O)NC2CCCCC2)nnc1-c1ccco1`: -3.26%; `C[C@H]1CC[C@H]2C(=O)N3[C@H](c4cccc(N5CCCC5=O)c4)[C@@H](C)CC[C@H]3C(=O)N2[C@@H]1c1cccc(N2CCCC2=O)c1`: -56.3%; `O=C(Nc1ccccn1)C1(c2cccs2)CCOCC1`: 8.48%. Next, `CCOC(=O)c1c(C)n(C)c2ccc(OC(C)C(=O)OC)cc12` (stereo not drawn): -10%. Regarding `C=CCn1c2ccccc2c2nnc(SCC(=O)NC(C(=O)OC)C(C)C)nc21` (stereo not drawn), the “hERG current change (%, negative = inhibition) at 10uM” value is on record as -15.1%. For the compound `Nc1nc2n(n1)C(c1cccs1)CC(c1ccc(Br)cc1)N2` (stereo not drawn), the “hERG current change (%, negative = inhibition) at 10uM” value is -57.5%. In the case of `O=C(CSc1nccc(=O)[nH]1)N1N=C2/C(=C/c3ccco3)CCCC2C1c1ccco1` (stereo not drawn) it was 17.4%; in that of `CS(=O)(=O)c1ccc(-c2nnc(NC(=O)c3cccc(N4C(=O)CCC4=O)c3)o2)cc1`, 6.65%; in that of `Cc1cc(C)nc(/N=C(\N)Nc2ccc(C)c([N+](=O)[O-])c2)n1`, -5.32%.
